# Rows were chosen to be rich in hits. Some 3% of all compounds tested hit in one or more screens of this group.
# Nrf2 activator: activates Nrf2 signaling; Potency, µM (top dose mostly 46.1 µM), without a hit: at the highest dose activation, hits mostly activators; hit rate 0.31% among 410,000; AREc32 ARE-luciferase reporter (MCF7-derived line), luminescence, 24 h; also: % of control where 0% means no effect; nearly all actives have a fitted effect of over 65% in size
#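 Nrf2 activation is followed as ARE-luciferase induction in the AREc32 line after one day of compound treatment; luminescence is read with Steady-Glo.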
# Nrf2 inh: inhibitors of Nrf2 signaling | A549 ARE-Fluc reporter, luciferase luminescence, 18-24 h | Potency, µM (doses to about 46 µM), for the others: at the top dose activity change, negative = inhibition, most hits filed as inhibitors | hit rate 2.1% among 360,000 | AID 504444; also: % is scaled to controls: 0 for no effect and ±100 for the full control effect; nearly all actives have a fitted effect of over 60% in size
#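 A549 ARE_Fluc cells (5000/well, 5% FBS OPTI-MEM) pre-incubated 2 h, then treated with compounds 18-24 h at 37C/5% CO2 in concentration-response. CellTiter-Fluor viability read first; BugLite luciferase luminescence after 15 min at room temperature gives Nrf2 activity.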
# TrxR1 substrate: is turned over as a substrate by rat TrxR1; O89049; purified TrxR1 substrate turnover, NADPH consumption readout; Potency, µM (titrated, usually from 114 µM), for inactives: top-dose activity change, negative = substrate turnover; hit rate 0.01% among 390,000; AID 588456; also: % is scaled to controls: 0 for no effect and ±100 for the full control effect; nearly all actives have a fitted effect of over 50% in size
# Target sequence (O89049 whole entry, looked up): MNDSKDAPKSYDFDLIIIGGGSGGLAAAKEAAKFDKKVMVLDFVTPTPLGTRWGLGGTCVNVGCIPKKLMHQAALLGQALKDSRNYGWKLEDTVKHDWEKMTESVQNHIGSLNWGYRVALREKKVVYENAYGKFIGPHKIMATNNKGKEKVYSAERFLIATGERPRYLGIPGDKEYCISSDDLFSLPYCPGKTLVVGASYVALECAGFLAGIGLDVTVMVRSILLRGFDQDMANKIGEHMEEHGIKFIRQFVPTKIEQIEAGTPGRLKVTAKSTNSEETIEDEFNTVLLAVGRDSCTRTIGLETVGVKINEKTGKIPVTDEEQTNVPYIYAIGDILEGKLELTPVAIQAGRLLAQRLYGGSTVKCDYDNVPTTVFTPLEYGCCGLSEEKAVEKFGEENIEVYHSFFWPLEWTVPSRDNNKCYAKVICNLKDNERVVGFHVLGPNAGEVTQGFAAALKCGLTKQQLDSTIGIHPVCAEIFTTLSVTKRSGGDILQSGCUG
#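 Rat TrxR1, dispensed at 90 nM, was prereduced with 400 uM NADPH (final) for 5 min at ~22 deg C, then incubated with compound 15 min before 400 uM selenite. A first-read NADPH fluorescence drop versus no-compound background flagged substrates.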
# A549 tox: kills or reduces viability of A549 cells in Nrf2 counter-screen | Potency, µM (doses to about 46 µM), for the others: at the top dose activity change, negative = cytotoxicity, most hits filed as inhibitors | AID 504648 | A549 ARE-Fluc cells, CellTiter-Fluor viability, 18-24 h | hit rate 0.16% among 390,000; also: % is scaled to controls: 0 for no effect and ±100 for the full control effect
#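 A549 ARE_Fluc cells in 5% FBS OPTI-MEM were exposed to compounds in concentration-response for 18-24 h at 37 deg C. Viability was read by CellTiter-Fluor fluorescence (Ex 405/Em 525) after 30 min, before the luciferase read.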
# rTrxR1 inhibitor: inhibitors of rat thioredoxin reductase 1; recombinant rTrxR1, NADPH fluorescence consumption, selenite substrate; Potency, µM (series often up to 114 µM), for the others: at the highest dose activity change, negative = inhibition, usual class: inhibitors; hit rate 1% among 390,000; AID 588453; also: % is scaled to controls: 0 for no effect and ±100 for the full control effect; nearly all actives have a fitted effect of over 65% in size
#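 Rat TrxR1 (90 nM in the dispensed reagent) was pre-reduced with 400 uM NADPH for 5 min at room temperature, then incubated with compound for 15 min. After 400 uM selenite was added, NADPH fluorescence (Ex 340/Em 450 nm) was followed for 8 min.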
# GALK inh: inhibitors of human galactokinase. P51570. Purified GALK, Kinase-Glo residual ATP luminescence. Potency, µM (top dose mostly 57.5 µM), for the others: top-dose activity change, negative = inhibition, most hits filed as inhibitors. hit rate 0.007% among 270,000. AID 1868; also: % is scaled to controls: 0 for no effect and ±100 for the full control effect
#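 Galactose (100 uM) and ATP (35 uM) were turned over by 5 nM GALK for 1 h at RT. Kinase-Glo Plus then converted the remaining ATP into a luminescent signal.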
# Numbers without * were called inactive; ? = inconclusive; . = not tested or not shown; [ ] = dose if it differs, or a comment. Calls follow the shape of the dose curve; as a rule, active = well fitted curve in the direction sought with a large enough effect; inconclusive = small, poorly fitted or top-dose-only effect, or another doubt; inactive = no such curve, though single readings can be large; an effect the other way counts as inactive or inconclusive. Potency is read from the fitted curve at half-maximal effect.
SMILES,Nrf2 activator,Nrf2 inh,TrxR1 substrate,A549 tox,rTrxR1 inhibitor,GALK inh
O=C(CSc1ccc(F)cc1)N1CCC(c2nc3ccccc3s2)CC1,4%,18µM*,9%[57.1 µM],-10%,19%[57.1 µM],-1%
CSc1ncc(Cl)c(C(=O)Nc2cccnc2)n1,11µM*,2%,-4%,-6%,-7%,4%
C[C@@H](NC(=O)c1nc[nH]c1C(=O)N[C@@H](CCCCNC(=O)OC(C)(C)C)C(=O)OC(C)(C)C)c1ccccc1,-1%,16µM*,-4%,?,20%,0%
Cc1ccc(CCNS(=O)(=O)c2ccc3c(c2)CC(C)N3C(=O)C2CCC2)cc1 (centres undefined),1%,-15%,0%,-2%,21%,.
CC(=O)Nc1ccc(NC2=C(Cl)C(=O)c3ccccc3C2=O)cc1,24%,?,0%[57.1 µM],?,0.56µM*,-2%
COc1ccc(-c2nnc(SCC(=O)N(Cc3ccccc3)C(C)(C)C)o2)cc1OC,-1%,23µM*,-1%,-16%,-2%,4%
CC(C)N1C(=O)CC(Nc2cccc3cccc(N)c23)C1=O (centres undefined),21%,0%,-2%[57.1 µM],-11%,-54%,7%
Cc1ccc(CNc2ncnc3ccc(-c4ccc5c(c4)OCO5)cc23)o1,.,0%,.,-4%,.,.
O=Cc1ccc(CS)cc1,.,.,-5%,.,17%[0.0914 µM],.
Cc1ccc(/C=C/C(=O)OCC(=O)Nc2cccnc2Cl)o1,2.8µM*,-9%,-2%,-2%,-5%,.
CCOC(=O)C(C)N1C(=O)S/C(=C/c2ccc3c(c2)n(C)c(=O)n3C)C1=O (centres undefined),?,21µM*,-7%,-6%,-7%,-2%
Brc1ccc[n+](CCC2CCCCC2)c1,.,.,-3%,.,-8%,.
CCc1nnc(NS(=O)(=O)c2ccc(NC(=S)NC(=O)c3ccc(F)cc3)cc2)s1,0%,-8%,-3%,2%,18µM*,-3%
COC(=O)c1ccc(C2NC(=S)N(c3ccccc3)C(C)=C2C(=O)Nc2ccccc2OC)cc1 (centres undefined),0%,?,0%,.,13%,-2%
CCCN(CCC)C(=O)Cn1c(=O)n(-c2ccc(OC)cc2)c(=O)c2ccc(C(=O)NCc3ccc(C)cc3)cc21,0%,-21%,1%,-4%,13%,.
O=C(NC(=S)Nc1cnc2ccccc2c1)c1ccccc1,?,?,8%,2%,?,1%
CC1(C)CC(=O)C2=C(C1)N=C1c3ccccc3C(=O)C1C2c1ccc(Cl)cc1 (centres undefined),0%,26µM*,-11%,26µM*,-26%,-1%
CCCCN(C)CCCNC(=O)c1cc(=O)[nH]c2ccc(S(=O)(=O)N3CCCCC3)cc12,-1%,.,2%[57.1 µM],1%,9%[57.1 µM],.
Cc1ccc(-c2n[nH]c(=O)c3ccccc23)cc1N,2%,?,5%[57.1 µM],-10%,27%[57.1 µM],4%
COC(=O)c1c(C)oc2ccc(N(C(C)=O)S(=O)(=O)c3ccccc3)cc12,4%,?,12%[0.0914 µM],?,-2%[57.1 µM],0%
O=C(/C=C/Nc1ccc(F)c(Cl)c1)c1ccccc1,11µM*,?,-4%,2%,22%[2.29 µM],0%
COc1ccccc1NC(=O)c1cnc(SCC(=O)NCCc2ccccc2)n(C)c1=O,4.5µM*,7%,16%,-4%,-1%,.
O=C(Nc1ccn(Cc2c(F)c(F)cc(F)c2F)n1)c1ccc(COc2ccc(Cl)cc2Cl)o1,-1%,.,2%,-14%,21%,0%
O=C1CN(CC(=O)N2CCCCC2)c2ccccc2O1,-2%,-10%,0%,-8%,25µM*,0%
CCCCN(CC)Cc1ccc(CNS(=O)(=O)c2cc3c(cc2Cl)NC(=O)CO3)o1,1%,.,-2%[57.1 µM],6%,8%[57.1 µM],.
SMILES,Nrf2 activator,Nrf2 inh,TrxR1 substrate,A549 tox,rTrxR1 inhibitor,GALK inh
O=C(Nc1ccccc1)c1cccc(S(=O)(=O)Nc2ccccn2)c1,0%,-8%,-7%,3%,-15%,2%
O=C(Oc1ccccc1N1C(=O)C2CCCCC2C1=O)c1ccccc1 (centres undefined),-1%,-18%,-4%,1%,-3%,.
CCOC(=O)C1=C(CSc2nc3ccccc3s2)NC(=O)NC1c1cc(C)ccc1C (centres undefined),5%,?,-4%,-6%,3%,0%
O=C(CSc1ccc2nnc(-c3ccccc3)n2n1)NCc1ccco1,5%,2%,-1%,-4%,?,-2%
CC(C)(C)C(=O)Nc1ccc(Sc2ccc([N+](=O)[O-])cc2)cc1,5%,16µM*,-7%,1%,-6%,-4%
CC(=O)Nc1ccc(S(=O)(=O)N2CCCN(S(=O)(=O)c3ccc4c(c3)OCCO4)CC2)cc1,.,?,.,-10%,.,.
O=C(c1ccccc1Cl)N(Cc1ccco1)Cc1ccco1,1%,2%,-2%,-4%,5%,.
CC(=O)N1CCCc2cc(S(=O)(=O)N3CCCC(C(=O)NC(C)C)C3)ccc21 (centres undefined),1%,.,2%[57.1 µM],10%,16%[57.1 µM],.
Cc1cc(C)nc(SCc2cc(=O)c(OC(=O)c3ccc(S(=O)(=O)N(C)C)cc3)co2)n1,0%,3%,-2%,0%,50µM*,0%
O=S(=O)(NCC1CCN(c2ccc(S(=O)(=O)N3CCOCC3)cc2)CC1)c1ccc(F)cc1,1%,21µM*,6%,?,22%[57.1 µM],9%
Cc1ccnc2cc(Cl)c(Cl)cc12,.,.,10%[0.0914 µM],.,9%,.
CCC(O)(CC)C(=O)NN(C(=O)CCl)c1ccccc1,?,?,0%,-4%,?,1%
Cc1cccc(Cn2c(Cc3ccccc3)nc3ccccc32)c1,4%,?,-3%,-5%,5%,-4%
CC1CCN(C(=S)NCCc2ccccc2)CC1,1%,.,-2%,-4%,6%,-2%
C/C(=N\Nc1nc(C)cc(-c2ccccc2)n1)c1cccc(N)c1,2%,21µM*,-12%,-4%,-5%,4%
COCC1CCCN(C(=O)c2cc(COc3ccc(C(C)=O)cc3)on2)C1 (centres undefined),3%,?,0%,1%,?,.
COc1ccc(OC)c(C2C(C(=O)c3cc4ccccc4o3)=C(O)C(=O)N2c2cc(C)on2)c1 (centres undefined),3%,?,-8%,12µM*,-24%,1%
Cc1oc(-c2ccccc2F)nc1CS(=O)(=O)CC(=O)N1CCN(c2ccc(Cl)cc2)CC1,0%,5.8µM*,-4%,?,1%,.
O=C1C=CC(=O)N1c1cccc(-c2ccccc2)c1,9%,-19%,7%[57.1 µM],-11%,2.5µM*,-2%

# Source: PubChem (National Center for Advancing Translational Sciences (NCATS))
